Measurements: PubChem BioAssay (EPA / NIEHS)
Records with an inconclusive call do not appear. The source made the active and inactive calls. Rule for the calls: active = hit-call score of the fitted dose curve at least 0.9, where 1 is the maximum; inconclusive = response in the unintended direction; inactive = score below 0.9.

molecular target: human Protein Tyrosine Phosphatase Non-receptor Type 9 (PTPN9), PTPN9 (gene 5780) (UniProt P43378); test: NVS_ENZ_hPTPN9: NovaScreen (NVS) Enzymatic Assay for human Protein Tyrosine Phosphatase Non-receptor Type 9 (PTPN9) (AID 2283209)
Description: NVS_ENZ_hPTPN9 is a biochemical, single-readout assay that uses extracted gene-proteins from SF9 in a cell-free assay. Measurements were taken 1.33 hours after chemical dosing in a 384-well plate.NVS_ENZ_hPTPN9 is one of one assay component(s) measured or calculated from the NVS_ENZ_hPTPN9 assay. It is designed to make measurements of enzyme activity, a form of enzyme reporter, as detected with fluorescence intensity signals by Fluorescence and electrophoretic mobility shift technology.Data from the assay component NVS_ENZ_hPTPN9 was analyzed into 1 assay endpoint. This assay endpoint, NVS_ENZ_hPTPN9, was analyzed in the positive analysis fitting direction relative to DMSO as the negative control and baseline of activity. Using a type of enzyme reporter, loss-of-signal activity can be used to understand changes in the enzymatic activity as they relate to the gene PTPN9. Furthermore, this assay endpoint can be referred to as a primary readout, because this assay has produced multiple assay endpoints where this one serves a enzymatic activity function. To generalize the intended target to other relatable targets, this assay endpoint is annotated to the phosphatase intended target family, where the subfamily is non-receptor tyrosine phosphatase.
Binding assays used specific radioligands (tritiated, iodinated) with non-radioactive competitive displacement ligands in agonist or antagonist protocols (as indicated) and various reference compounds and inhibitors to titrate specific binding to receptors and transporters. Most enzyme assays (CYPs, kinases, phosphatases, proteases, HDACs) used recombinant protein and specific substrates (fluorescence mostly, some colorimetric and radioactive) and inhibitors, followed by a biochemical separation of substrate and product. All assays for the biochemical HTS were initially run in duplicate at a single concentration (10 uM for CYP450 assays and 25 uM for all others). Assay-chemical combinations meeting a pre-defined threshold (e.g., 30% inhibition and other criteria defined below) were then run in singleton concentration-response format with maximum concentration of 20 uM for CYPs and 50 uM for all others. Each assay was run with positive and negative controls, and concurrent controls on every plate. The follow-up (secondary) screen tested active chemical-pairs in concentration series, as well as a few additional assays not tested in the primary screen, some selected negative inactives, and several cases re-run in the concentration series for confirmatory purposes.

human Protein Tyrosine Phosphatase Non-receptor Type 9 (PTPN9), PTPN9 (gene 5780), sequence (P43378 whole entry, looked up): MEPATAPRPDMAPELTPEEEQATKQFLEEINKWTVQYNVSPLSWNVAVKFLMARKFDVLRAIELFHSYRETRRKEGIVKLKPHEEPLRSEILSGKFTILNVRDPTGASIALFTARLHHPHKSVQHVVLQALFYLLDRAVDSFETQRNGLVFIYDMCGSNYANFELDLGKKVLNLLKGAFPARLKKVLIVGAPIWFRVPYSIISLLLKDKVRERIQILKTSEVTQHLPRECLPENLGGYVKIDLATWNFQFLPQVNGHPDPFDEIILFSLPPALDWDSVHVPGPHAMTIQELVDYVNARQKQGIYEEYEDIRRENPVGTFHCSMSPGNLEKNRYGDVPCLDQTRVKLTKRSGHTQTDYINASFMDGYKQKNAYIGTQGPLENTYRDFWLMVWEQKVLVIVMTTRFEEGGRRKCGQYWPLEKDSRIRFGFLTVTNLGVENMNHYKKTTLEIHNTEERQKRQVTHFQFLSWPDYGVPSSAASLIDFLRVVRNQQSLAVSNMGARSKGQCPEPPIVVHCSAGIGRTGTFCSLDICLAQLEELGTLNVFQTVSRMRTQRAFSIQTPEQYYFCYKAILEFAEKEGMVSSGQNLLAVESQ

outcome, inactive:
O=C1OC(=O)C2C3C=CC(C3)C12 (stereo not given), O=C(O)c1cc(N=Nc2ccc(S(=O)(=O)Nc3ccccn3)cc2)ccc1O, CN(C)c1ccc(Cc2ccc(N(C)C)cc2)cc1, O=C(O)c1cccc(Oc2ccccc2)c1, CCCCC(CC)COC(=O)c1ccc(C(=O)OCC(CC)CCCC)cc1 (stereo not given), Cc1ccc(N)cc1O, CN(C)c1ccc(N=NS(=O)(=O)O)cc1, CC(C)=CCC/C(C)=C/CO, O=c1n(CC2CO2)c(=O)n(CC2CO2)c(=O)n1CC1CO1 (stereo not given), CC[C@H](C)C(=O)O[C@H]1C[C@@H](C)C=C2C=C[C@H](C)[C@H](CC[C@@H]3C[C@@H](O)CC(=O)O3)[C@H]21
